# In PubChem BioAssay (Tox21):
# Values without a mark were called inactive. Records with an inconclusive call do not appear. Entries that show only a call come without a potency. Activity calls are given as the source filed them. Calls follow the shape of the dose curve; as a rule, active = well fitted curve in the direction sought with a large enough effect in the repeat runs; inconclusive = weak or mixed curves; inactive = no such curve, though single readings can be large; an effect the other way counts as inactive or inconclusive.
# What was measured:
# [1] = A CellTox Green Cytotoxicity Assay to monitor cytotoxicity in HepG2 cells - 0 hour (AID 1224882); also: nearly all actives have a fitted effect of over 35% in size; also: potency is read from the fitted curve at half-maximal effect
# Method in brief: (§1)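 HepG2 cells, 600/well, preincubated 5 h with CellTox Green dye, then exposed to Tox21 compounds in DMSO at 37 C for up to 40 h. Dead-cell DNA fluorescence read at the indicated time point.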
# [2] = A CellTox Green Cytotoxicity Assay to monitor cytotoxicity in HepG2 cells - 32 hour (AID 1224883); also: nearly all actives have a fitted effect of over 50% in size; also: potency is read from the fitted curve at half-maximal effect
# Method in brief: as §1
# [3] = A CellTox Green Cytotoxicity Assay to monitor cytotoxicity in HEK293 cells - 8 hour (AID 1224884); also: nearly all actives have a fitted effect of over 35% in size; also: potency is read from the fitted curve at half-maximal effect
# Method in brief: (§2)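 HEK293 cells, 600/well, were preincubated 5 hours and then exposed to compounds at 37 C for up to 40 hours. A cell-impermeant cyanine dye staining dead-cell DNA was read by fluorescence at 0, 8, 16, 24, 32 and 40 h time points.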
# [4] = qHTS RealTime-Glo MT Cell Viability Assay in HEK293 cells - 24 hour (AID 1224886); also: nearly all actives have a fitted effect of over 50% in size; also: potency is read from the fitted curve at half-maximal effect; as to activity change, negative = cytotoxicity: top concentration of the series differs between compounds
# Method in brief: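 HEK293 cells were seeded at 600 cells/well together with NanoLuc luciferase and cell-permeant prosubstrate, preincubated 5 h at 37 C/5% CO2, then given compound in DMSO by pintool. Luminescence from viable-cell prosubstrate reduction was read repeatedly over 40 h.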
# [5] = A CellTox Green Cytotoxicity Assay to monitor cytotoxicity in HEK293 cells - 16 hour (AID 1224888); also: nearly all actives have a fitted effect of over 35% in size; also: potency is read from the fitted curve at half-maximal effect
# Method in brief: as §2
# [6] = qHTS RealTime-Glo MT Cell Viability Assay in HepG2 cells - 0 hour (AID 1224889); also: nearly all actives have a fitted effect of over 50% in size
# Method in brief: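 HepG2 cells were seeded at 600 cells/well together with NanoLuc luciferase and a cell-permeant prosubstrate, preincubated 5 h at 37 C/5% CO2, then pin-dosed with compounds in DMSO. Nonlytic luminescence from viable cells was read at each time point.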
# [7] = A CellTox Green Cytotoxicity Assay to monitor cytotoxicity in HepG2 cells - 8 hour (AID 1224890); also: nearly all actives have a fitted effect of over 45% in size; also: potency is read from the fitted curve at half-maximal effect
# Method in brief: as §1
# [8] = qHTS RealTime-Glo MT Cell Viability Assay in HEK293 cells - 8 hour (AID 1224887); also: nearly all actives have a fitted effect of over 50% in size; also: potency is read from the fitted curve at half-maximal effect; as to activity change, negative = cytotoxicity: top concentration of the series differs between compounds
# Method in brief: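 600 cells/well were plated with the nonlytic NanoLuc/prosubstrate reagent, pre-incubated 5 h, then given 23 nL of compound in DMSO. Incubation at 37 C for 40 h, with luminescence from viable-cell-reduced substrate read repeatedly from 0 h.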
# [9] = qHTS assay to identify small molecule antagonists of the estrogen receptor alpha (ER-alpha) signaling pathway using the BG1 cell line in the presence of 0.1 nM 17-beta-estradiol - cell viability counter screen (AID 1259241); also: nearly all actives have a fitted effect of over 40% in size; also: potency is read from the fitted curve at half-maximal effect
# Method in brief: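 VM7Luc4E2, 4,000 cells/well, phenol red-free medium + 10% charcoal-stripped FBS; 24 hr plating; cpd + 0.1 nM E2 final, 22 hr 37C/5% CO2; CellTiter-Fluor 30 min, fluorescence.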
smiles,measurement,setting,value
COc1ccccc1OCCNCC(O)COc1cccc2[nH]c3ccccc3c12 (configuration not stated),Potency,[1],inactive
same,Potency,[2],23.9 µM (active)
same,Potency,[3],inactive
same,Potency,[4],10.7 µM (active)
same,Potency,[5],inactive
same,Potency,[6],inactive
same,Potency,[7],inactive
C[n+]1c2cc(N)ccc2cc2ccc(N)cc21 (tested in a mixture with another compound),Potency,[1],23.9 µM (active)
same,Potency,[2],21.3 µM (active)
same,Potency,[3],23.9 µM (active)
same,Potency,[4],9.52 µM (active)
same,Potency,[6],inactive
CCC(=O)OCCc1ccccc1,Potency,[1],inactive
same,Potency,[2],inactive
same,Potency,[3],inactive
same,Potency,[4],inactive
same,Potency,[8],inactive
same,Potency,[5],inactive
same,Potency,[6],inactive
same,Potency,[7],inactive
same,Potency,[9],inactive
Oc1ccc(-c2ccccc2)c(Cl)c1,Potency,[1],inactive
same,Potency,[2],49 µM (active)
same,Potency,[3],inactive
same,Potency,[4],24.5 µM (active)
same,Potency,[6],inactive
CCc1c(C(=O)O)c(=O)cnn1-c1ccc(Cl)cc1,Potency,[1],inactive
same,Potency,[2],inactive
same,Potency,[3],inactive
same,Potency,[4],inactive
same,Potency,[5],inactive
same,Potency,[6],inactive
same,Potency,[7],inactive
same,Potency,[9],inactive
Cc1cn[nH]c1,Potency,[1],inactive
same,Potency,[2],inactive
same,Potency,[3],inactive
same,Potency,[4],inactive
same,Potency,[8],inactive
same,Potency,[5],inactive
same,Potency,[6],inactive
same,Potency,[7],inactive
same,Potency,[9],inactive
CCc1ccc(O)c(C(C)(C)C)c1,Potency,[1],inactive
same,Potency,[2],38.9 µM (active)
same,Potency,[3],inactive
same,Potency,[8],inactive
same,Potency,[5],inactive
same,Potency,[6],inactive
same,Potency,[7],43.6 µM (active)
same,Potency,[9],inactive
Cc1cccc(C)n1,Potency,[1],inactive
same,Potency,[2],inactive
same,Potency,[3],inactive
same,Potency,[4],inactive
same,Potency,[8],inactive
same,Potency,[5],inactive
same,Potency,[6],inactive
same,Potency,[7],inactive
same,Potency,[9],inactive
OCCCCl,Potency,[1],inactive
same,Potency,[2],inactive
same,Potency,[3],inactive
same,Potency,[4],inactive
same,Potency,[5],inactive
same,Potency,[6],inactive
same,Potency,[7],inactive
same,Potency,[9],inactive
CC(C)(C)c1cc(/C=C2\SC(=N)NC2=O)cc(C(C)(C)C)c1O,Potency,[1],inactive
same,Potency,[2],43.6 µM (active)
same,Potency,[3],inactive
same,Potency,[4],49 µM (active)
same,Potency,[6],inactive
same,Potency,[7],49 µM (active)
same,Potency,[9],inactive
O=C(O)CC(=O)O,Potency,[1],inactive
same,Potency,[2],inactive
same,Potency,[3],inactive
same,Potency,[4],inactive
same,Potency,[8],inactive
same,Potency,[5],inactive
same,Potency,[6],inactive
same,Potency,[7],inactive
same,Potency,[9],inactive
NC(=O)c1ccccc1N,Potency,[1],inactive
same,Potency,[2],inactive
same,Potency,[3],inactive
same,Potency,[4],inactive
same,Potency,[8],inactive
same,Potency,[5],inactive
same,Potency,[6],inactive
same,Potency,[9],inactive
CCN1CCN(c2cc(-c3ccc(F)cc3)c3c(n2)CCCCCC3)CC1,cytotoxicity,[1],-0.25% [at 15.8 µM]
same,cytotoxicity increase,[2],34% [at 15.8 µM]
same,cytotoxicity increase,[3],-3.6% [at 15.8 µM]
same,"activity change, negative = cytotoxicity",[4],-6.43% [at 15.8 µM]
same,"activity change, negative = cytotoxicity",[8],3.49% [at 15.8 µM]
same,activity change,[5],"4.21% [at 15.8 µM, stronger effect = higher value]"
same,"activity change, negative = cytotoxicity",[6],21.1% [at 15.8 µM]
same,"activity change, negative = cytotoxicity",[9],4.69% [at 19 µM]
Nc1ncnc2c1ncn2[C@@H]1O[C@H](COP(=O)(O)O)[C@@H](O)[C@H]1O,Potency,[1],inactive
same,Potency,[2],inactive
same,Potency,[3],inactive
same,Potency,[4],inactive
same,Potency,[8],inactive
same,Potency,[5],inactive
same,Potency,[7],inactive
CC[N+](CC)(CC)Cc1ccccc1,Potency,[1],inactive
same,Potency,[2],inactive
same,Potency,[3],inactive
same,Potency,[4],inactive
same,Potency,[8],inactive
same,Potency,[6],inactive
same,Potency,[7],inactive
same,Potency,[9],inactive
CN(C)CCCN1c2ccccc2Sc2ccc(C(F)(F)F)cc21,Potency,[1],inactive
same,Potency,[2],23.9 µM (active)
same,Potency,[3],inactive
same,Potency,[4],21.3 µM (active)
same,Potency,[8],21.3 µM (active)
same,Potency,[9],inactive
O=CC1CC1,Potency,[1],inactive
same,Potency,[2],inactive
same,Potency,[3],inactive
same,Potency,[4],inactive
same,Potency,[8],inactive
same,Potency,[5],inactive
same,Potency,[6],inactive
same,Potency,[7],inactive
same,Potency,[9],inactive
Clc1ccc(C(Cn2ccnc2)OCc2ccsc2Cl)c(Cl)c1 (configuration not stated),Potency,[1],inactive
same,Potency,[2],23.9 µM (active)
same,Potency,[3],inactive
same,Potency,[4],15.1 µM (active)
same,Potency,[6],inactive
same,Potency,[7],inactive
same,Potency,[9],inactive
ClC/C=C\CCl,Potency,[1],inactive
same,Potency,[2],inactive
same,Potency,[3],inactive
same,Potency,[4],inactive
same,Potency,[5],inactive
same,Potency,[6],inactive
same,Potency,[7],inactive
C=CC(=O)OCCOCC(CC)(COCCOC(=O)C=C)COCCOC(=O)C=C,Potency,[1],inactive
same,Potency,[2],25.6 µM (active)
same,Potency,[3],inactive
same,Potency,[4],16.1 µM (active)
same,Potency,[5],inactive
same,Potency,[7],inactive
same,Potency,[9],14.3 µM (active)
CCc1ccc(C)nc1,Potency,[1],inactive
same,Potency,[2],inactive
same,Potency,[3],inactive
same,Potency,[4],inactive
same,Potency,[5],inactive
same,Potency,[6],inactive
same,Potency,[7],inactive
same,Potency,[9],inactive
O=C1NCCN1CCN1CCC(c2cn(-c3ccc(F)cc3)c3ccc(Cl)cc23)CC1,Potency,[1],inactive
same,Potency,[2],26.8 µM (active)
same,Potency,[3],inactive
same,Potency,[4],21.3 µM (active)
same,Potency,[6],inactive
CC1CCCCN1CCCOC(=O)c1ccc(OC2CCCCC2)cc1 (configuration not stated),Potency,[1],inactive
same,Potency,[2],26.8 µM (active)
same,Potency,[3],inactive
same,Potency,[8],10.7 µM (active)
same,Potency,[5],inactive
same,Potency,[6],inactive
same,Potency,[7],inactive
same,Potency,[9],inactive
COc1ccccc1C=O,Potency,[1],inactive
same,Potency,[2],inactive
same,Potency,[3],inactive
same,Potency,[4],inactive
same,Potency,[5],inactive
same,Potency,[6],inactive
same,Potency,[7],inactive
CO[C@H]1C=CO[C@@]2(C)Oc3c(C)c(O)c4c(O)c(cc(O)c4c3C2=O)NC(=O)/C(C)=C\C=C/[C@H](C)[C@H](O)[C@@H](C)[C@@H](O)[C@@H](C)[C@H](OC(C)=O)[C@@H]1C,Potency,[1],inactive
same,Potency,[2],inactive
same,Potency,[3],inactive
same,Potency,[4],inactive
same,Potency,[7],inactive
same,Potency,[9],27.5 µM (active)
CC(C)(C)CC(C)(C)c1ccccc1O,Potency,[1],inactive
same,Potency,[2],27.7 µM (active)
same,Potency,[3],39.1 µM (active)
same,Potency,[8],34.9 µM (active)
same,Potency,[5],39.1 µM (active)
same,Potency,[6],inactive
same,Potency,[9],inactive
